A selection: hits, their analogues and other compounds. The true share with any hit is near 19%.
Pf growth 48h: inhibits P. falciparum growth in the first generation, 48 h. P. falciparum luciferase growth in erythrocytes, 48 h. Potency, µM (top dose mostly 28.7 µM), for the others: at the highest dose activity change, negative = inhibition, hits mostly inhibitors. 310,000 tested, 5.9% active. AID 504832; note: potency is the fitted concentration of half-maximal effect; % is set by controls: 0 for no effect and ±100 for the full control effect
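Luciferase-expressing P. falciparum in infected erythrocytes (2% hematocrit, 0.1% parasitemia final) in RPMI 1640/0.5% Albumax were exposed to compound for 48 hours at 37 C, 5% CO2; growth read as luminescence.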
Shiga toxin inh: blocks Shiga toxin action in Vero cells; 290,000 tested, 9.2% active; inhibition, % at 38.7 µM; Vero cells, Shiga toxin protein synthesis inhibition reporter; in the data active = inhibition mostly above about 28%, no sharp cut-off; inactive = mostly below about 43%; note: 0% is about no effect
AMA1 RON2 block: inhibitors of Plasmodium falciparum AMA1-RON2 interaction; AlphaScreen AMA1-biotinylated RON2 peptide binding; AID 720542; 360,000 tested, 0.2% active; Potency, µM (highest dose often 58.2 µM), without a hit: at the highest dose activity change, negative = inhibition, hits mostly inhibitors;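 note: potency is the fitted concentration of half-maximal effect; 0% = vehicle wells and -100% = peptide control; nearly all actives have a fitted effect of over 45% in size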
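AMA1 (3D7) with his tag at 25 nM final met compounds first, then biotinylated RON2 peptide at 25 nM; detection used donor plus acceptor beads, 10 µg/mL apiece, read by AlphaScreen after 30 min at room temperature.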
SARS PLpro yeast: blocks SARS-CoV papain-like protease in a yeast assay; S. cerevisiae expressing SARS-CoV PLpro, growth rescue; 330,000 tested, 0.19% active; Potency, µM (series often up to 32.9 µM), inactives show at the highest dose activity, positive = growth rescue, usual class: activators; calls by dose curve; note: potency is the fitted concentration of half-maximal effect; 0% is about no effect; nearly all actives have a fitted effect of over 55% in size
Pf growth 96h: P. falciparum growth inhibition at 96 hour, primary screen for plastid delayed-death inhibitors | P. falciparum luciferase reporter growth, 96 h | Potency, µM (highest dose often 28.7 µM), for the others: at the top dose activity change, negative = inhibition, actives largely listed as inhibitors | 320,000 tested, 6.9% active; note: potency is the fitted concentration of half-maximal effect; % is set by controls: 0 for no effect and ±100 for the full control effect
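Infected RBCs, 2% Hct / 0.05% parasitemia final; luciferase-reporter P. falciparum; cpd 96 h, 37 C, 5% CO2; luciferase detection reagent; luminescence.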
Cycloheximide cs: affects cycloheximide protein synthesis inhibition readout, counter-screen. AID 2314. cell reporter, cycloheximide protein synthesis inhibition counterscreen. 300,000 tested, 12% active. max response, %; in the data active = max response mostly above about 13%, no sharp cut-off; inactive = mostly below about 14%; note: read at 38.3 µM for the half of the compounds with a filed dose; 0% is about no effect
Active calls of the source: *; ? = inconclusive; · = no result given; ! = not confirmed by another sample. Unless noted, calls come from the whole dose curve; as a rule, active = well fitted curve in the direction sought with a large enough effect; inconclusive = small, poorly fitted or top-dose-only effect, or another doubt; inactive = no such curve, though single readings can be large; an effect the other way counts as inactive or inconclusive.

SMILES	Pf growth 48h	Shiga toxin inh	AMA1 RON2 block	SARS PLpro yeast	Pf growth 96h	Cycloheximide cs
COc1ccc(NC(=O)c2nc(S(=O)(=O)Cc3cccc(C)c3)ncc2Cl)c(OC)c1	-10%	1	-9%	8%	-30%	4
CCc1ccc(C(=O)C(C)OC(=O)c2nc3nc(C)cc(C)n3n2)cc1 (stereo not drawn)	11%	·	3%	1%	1%	·
CC(=O)Nc1sc2c(c1C(=O)N1CCOCC1)CCCCC2	6%	11	0%	4%	12µM*	-4
Cc1cc(=O)n2c(n1)SCOC2	?	-3	-11%	0%	-5%	0
O=C(/C=C/Nc1ccccc1C(=O)O)c1cccs1	60%	75*	23%	15%	-30%	33*
O=C(CN(C(=O)c1csnn1)c1ccc2c(c1)OCCO2)NCc1ccccc1	25%	27	-4%	1%	5%	14
Cc1ccccc1-n1ncc(C(C)NS(=O)(=O)c2sccc2C)c1C (stereo not drawn)	?	1	-9%	7%	?	9
Cc1cc(C(F)(F)F)c(C#N)c(SCC(=O)Nc2nc3ccccc3s2)n1	227%	163*	-3%	-10%	332%	112*
O=C(C1CCCN(S(=O)(=O)c2ccc(Cl)cc2)C1)N(Cc1cccs1)C1CC1 (stereo not drawn)	13µM*	13	0%	-2%	1%	-1
Cc1nc(N2CCN(c3ccccn3)CC2)c2c(C)c(C(=O)Nc3ccccc3F)sc2n1	6.6µM*	-4	-13%	-2%	?	6
c1ccc(CN(CC2=NCCN2)c2ccccc2)cc1	-25%	-6	1%	3%	12µM*!	-2
CC(C)c1cc(C(=O)Nc2cccc(Cl)c2)no1	-12%	82*	48%	-17%	?	30*
Cc1[nH]c2ccccc2c1C(=O)CN1CC=C(c2ccccc2)CC1	12µM*	-7	1%	-10%	?	-3
CCCCNC(=S)N(C)/N=C/c1ccc(OCc2ccc(C(=O)OC)cc2)c(OC)c1	?	-7	4%	0%	-10%	-3
O=C(O)c1ccc(Nc2nc3ccc(Cl)cc3[nH]2)cc1	52%	7	4%	-1%	33%	3
COc1cc(/C=N\NC(=O)CC#N)ccc1OC/C=C/c1ccccc1	-21%	1	69%	3%	-14%	-1
COCC(=O)Nc1c(C(=O)Nc2ccc3c(c2)OCO3)oc2ccccc12	45%	11	0%	-8%	218%	7
CCN(Cc1ccncc1)C(=O)c1cc(COc2ccc(OC)cc2Cl)on1	-14%	99*	-2%	-5%	?	42*
CCOc1ccc(C2C3=C(CC(C)(C)CC3=O)N(CCCOC)C3=C2C(=O)CC(C)(C)C3)cc1OC	·	·	-7%	·	·	·
CCOC(=O)c1cnc(SCC(=O)Nc2ccc(N3CCOCC3)cc2)nc1N	·	-3	·	2%	6%	-3
CN(C)CCCNc1ncnc2c1cnn2Cc1ccccc1Cl	-7%	-6	-6%	0%	6%	-4
CSc1ccccc1OCc1cc(C(=O)N[C@H]2CCCCNC2=O)no1	?	128*	-15%	1%	?	57*
CC(/C=C/c1ccccc1F)=N\NC(=O)C(C)C	65%	42*	18%	1%	6%	35*
Cc1cc(N/C=C/C(=O)c2cccs2)ccc1F	367%	97*	-7%	0%	25%	29*
c1ccc(CCc2nn3c(C4COc5ccccc5O4)nnc3s2)cc1 (stereo not drawn)	6%	35*	11%	-13%	26%	24*
SMILES	Pf growth 48h	Shiga toxin inh	AMA1 RON2 block	SARS PLpro yeast	Pf growth 96h	Cycloheximide cs
O=C(Cn1cc([N+](=O)[O-])cn1)NCCc1c[nH]c2ccccc12	15%	-4	-5%	1%	?	-2
Cc1nc2ccccn2c1C(=O)OCC#N	6%	2	-3%	-1%	51%	-6
CC1CCN(C(=O)C2(NC(=O)Nc3cccc(F)c3)CCCCC2)CC1	14%	-4	8%	-5%	-99%	-3
COc1ccc(C(=O)Nc2ccc(N3CCN(C(=O)c4cccs4)CC3)cc2)cc1Br	?	-2	-6%	3%	9.3µM*	9
COc1ccc(N2CCN(C(=O)c3cc(=O)c4cc(C)c(C)cc4o3)CC2)cc1	-18%	-6	41%	-2%	38%	-4
O=C(N/N=C/c1ccccn1)c1ccc(NC(=O)c2cccc([N+](=O)[O-])c2)cc1	-28%	9	75%	0%	?	0
Cn1ccnc1Sc1nc(Nc2cccc(Cl)c2)nc(N2CCOCC2)n1	8.3µM*	-8	5%	1%	·	6
CCc1cccc(C)c1NC(=S)N(CCCN1CCOCC1)Cc1cccnc1	?	-5	4%	-10%	?	0
Cc1cc(N2CCCC2)ccc1/C=C1\NC(=S)N(C)C1=O	82%	28	-10%	-1%	0%	21*
O=C(Nc1nnc(Cc2ccccc2F)s1)Nc1ccccc1F	13%	26	0%	-5%	?	14
CC(C)(C)c1ccc(C(=O)O[C@H]2[C@H](Cc3ccccc3)NS(=O)(=O)[C@H]3C[C@@H]4C=C[C@]23O4)cc1	13µM*	·	-10%	6%	12µM*	·
C[n+]1c(-c2ccccc2)cc(CCCCc2cc(-c3ccccc3)[n+](C)c(-c3ccccc3)c2)cc1-c1ccccc1	13µM*	-5	-12%	-1%	0.93µM*	-3
CCN(C[C@H]1N[C@@](Cc2ccccc2)(C(=O)OC)[C@H]2C(=O)N(C)C(=O)[C@@H]12)C(=O)NC(C)C	·	·	0%	3%	·	·
CC(=O)c1ccc(OCCCC(=O)N2CCN(S(=O)(=O)c3ccc(C(C)C)cc3)CC2)cc1	9.3µM*	·	-14%	-3%	5.2µM*	·
COc1ccccc1-c1c(C)nn2c(C)cc(C)nc12	-8%	-3	1%	-5%	13µM*	-2
CC1Cc2ccccc2N1C(=O)Cn1cc(C(F)(F)F)ccc1=O (stereo not drawn)	·	·	0%	·	·	·
Cc1ccc(NC(=O)/C=C/c2ccco2)cc1S(=O)(=O)N1CCCCCC1	·	·	-7%	·	·	·
CCn1c(SCC(=O)NC2CC2)nnc1-c1ccc(C)cc1	15%	-5	2%	-3%	3%	1
Cc1c(C(=O)NCCO)sc2nc3n(c(=O)c12)CCC3	66%	13	30%	0%	15%	1
COc1ccc(OC)c(NC(=O)COC(=O)CSc2ccc(Cl)cc2)c1	11%	-8	-27%	-22%	33%	-1
N#Cc1cnc(SCC(=O)c2ccccc2)nc1N	10µM*	18	4%	0%	·	11
CCC(=O)NNC(=S)NC(=O)c1ccc(C)cc1	0%	51*	88%	1%	39%	31*

Assay outcomes (PubChem)
